# In ChEMBL document CHEMBL4513143, “CO-ADD screening of University of Natural Resources and Life (Austria) compounds”:
# Potency and affinity values are given separately.
# What was measured:
# [1] = tested on: Klebsiella pneumoniae; settings: Concentration 32 ug.mL-1; ASSAY_TEST Inhibition of Bacterial Growth; detection method Absorption (OD600); MEDIA CAMHB; plate type 384well; NBS; CORNING #3640; time 18 hr
# [2] = tested on: Candida albicans; settings: 32 ug/mL
# [3] = tested on: Cryptococcus neoformans; settings: Concentration 32 ug.mL-1; ASSAY_TEST Inhibition of Fungal Growth; detection method Resazurin; Absorption (OD600-OD570); plate type 384well; NBS; CORNING #3640
compound,measurement,setting,value
[N-]=[N+]=NC[C@H]1OC(O)[C@@H](O)[C@@H]1O (stereo partly drawn),Inhibition,[1],29.69%
same,Inhibition,[2],3.08%
same,Inhibition,[3],-7.43%
